In PubChem BioAssay (NCATS):
Records with an inconclusive call do not appear. A call without a number means that no potency is given here. The source made the active and inactive calls. Calls follow the shape of the dose curve; as a rule, active = well fitted curve in the direction sought with a large enough effect; inconclusive = small, poorly fitted or top-dose-only effect, or another doubt; inactive = no such curve, though single readings can be large; an effect the other way counts as inactive or inconclusive.

How the values were obtained:
[1] = molecular target: N-terminal Xaa-Pro-Lys N-methyltransferase 1 (Homo sapiens) (UniProt Q9BV86); experiment: qHTS Assay for Inhibitors of N-terminal methyltransferase 1 (NTMT1): LOPAC validation of the NTMT1 SAHH-coupled ThioGlo3 Assay (AID 1347143);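 also: SAH from peptide methylation measured as thiol fluorescence via SAHH coupling and ThioGlo3; nearly all actives have a fitted effect of over 70% in size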; also: potency is read from the fitted curve at half-maximal effect
Chain of N-terminal Xaa-Pro-Lys N-methyltransferase 1 (Homo sapiens) (Q9BV86 whole entry, looked up): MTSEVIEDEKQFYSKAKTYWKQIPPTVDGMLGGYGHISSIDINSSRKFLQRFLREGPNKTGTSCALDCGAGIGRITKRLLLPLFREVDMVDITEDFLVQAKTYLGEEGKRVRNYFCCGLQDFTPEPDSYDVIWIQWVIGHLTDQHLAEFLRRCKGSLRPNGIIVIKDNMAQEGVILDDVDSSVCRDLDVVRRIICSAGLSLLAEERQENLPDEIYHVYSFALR
Outline: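 NTMT1 125nM + cpds (various conc.), 1 min RT; add SAM 100uM/SAHH 10uM/ThioGlo3 15uM (addition mix). SAHH-coupled thiol detection, Ex340/Em450, t0 and 30 min RT; signal normalized to background. LOPAC 1280-cpd pilot.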

[2] = test system: Zika virus NS2B-NS3 protease (unlinked); experiment: Optimization of GU AMC qHTS for Zika virus inhibitors: Unlinked NS2B-NS3 protease assay (AID 1347151); also: series mostly up to about 52 µM; nearly all actives have a fitted effect of over 80% in size
Outline: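 Fluorescence gain (340/450 nm) over 15 min at room temperature, ~20% conversion, gave percent inhibition fitted to a 4-parameter Hill equation; enzyme was unlinked NS2B-NS3 (25 nM final), pH 8.0 Tris buffer.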

[3] = test system: Zika virus NS2B-NS3 protease; experiment: Primary screen GU AMC qHTS for Zika virus inhibitors (AID 1347154); also: nearly all actives have a fitted effect of over 70% in size
Outline: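 Fluorogenic AMC-substrate cleavage by noncovalent NS2B-NS3 protease complex (25 nM, pH 8.0 Tris buffer with Tween 20) followed for 15 minutes at room temperature (~20% conversion). Percent inhibition from ex340/em450 signal change, fitted by 4-parameter Hill equation.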

SMILES | Potency [1] | Potency [2] | Potency [3]
CN(C)CCC=C1c2ccccc2C=Cc2ccccc21 | inactive | inactive | inactive
Cn1c(=O)c2c(ncn2C)n(C)c1=O | inactive | inactive | inactive
NC(=O)OCC(COC(N)=O)c1ccccc1 | inactive | inactive | inactive
Nc1nnc(-c2cccc(Cl)c2Cl)c(N)n1 | inactive | inactive | inactive
CC(C)(Oc1ccc(C2CC2(Cl)Cl)cc1)C(=O)O (stereo not drawn) | inactive | inactive | inactive
CN(C)CCOC(c1ccccc1)c1ccccc1 | inactive | inactive | inactive
CN(C)c1nc(N(C)C)nc(N(C)C)n1 | inactive | inactive | inactive
OCCN1CCN(CCCN2c3ccccc3Sc3ccc(C(F)(F)F)cc32)CC1 | 44.7 µM (active) | inactive | inactive
CCOC(=O)C(C)(C)Oc1ccc(Cl)cc1 | inactive | inactive | inactive
CCC1(C)CC(=O)NC1=O (stereo not drawn) | inactive | inactive | inactive
CC[N+](CC)(CC)CCOc1cccc(OCC[N+](CC)(CC)CC)c1OCC[N+](CC)(CC)CC | 44.7 µM (active) | inactive | inactive
Nc1ccn([C@H]2CC[C@@H](CO)O2)c(=O)n1 | inactive | inactive | inactive
O=C(CCCN1CCC(O)(c2ccc(Cl)cc2)CC1)c1ccc(F)cc1 | inactive | inactive | inactive
NC(CO)C(=O)NNCc1ccc(O)c(O)c1O (stereo not drawn) | 8.91 µM (active) | inactive | inactive
CN(CCOc1ccc(NS(C)(=O)=O)cc1)CCc1ccc(NS(C)(=O)=O)cc1 | inactive | inactive | inactive
COc1ccc2c(c1)c(CC(=O)O)c(C)n2C(=O)c1ccc(Cl)cc1 | inactive | inactive | inactive
